Screens as filed in PubChem BioAssay.
This is one part of a sample in which hits are shown more often than they occur.
Cycloheximide cs = Cycloheximide Counterscreen for Small Molecule Inhibitors of Shiga Toxin; max response, %; 300,000 tested, 12% active; cell reporter, cycloheximide protein synthesis inhibition counterscreen; in the data active = max response mostly above about 13%, no sharp cut-off; inactive = mostly below about 14%; note: read at 38.3 µM for the half of the compounds with a filed dose
FBPA Giardia inh = qHTS Assay for Inhibitors of Fructose-1,6-bisphosphate Aldolase from Giardia Lamblia | 290,000 tested, 0.71% active | Potency, µM (top dose mostly 59.6 µM), hits mostly inhibitors | A8B2U2 | purified Giardia FBPA; note: nearly all actives have a fitted effect of over 55% in size
Target sequence (A8B2U2 whole entry, looked up): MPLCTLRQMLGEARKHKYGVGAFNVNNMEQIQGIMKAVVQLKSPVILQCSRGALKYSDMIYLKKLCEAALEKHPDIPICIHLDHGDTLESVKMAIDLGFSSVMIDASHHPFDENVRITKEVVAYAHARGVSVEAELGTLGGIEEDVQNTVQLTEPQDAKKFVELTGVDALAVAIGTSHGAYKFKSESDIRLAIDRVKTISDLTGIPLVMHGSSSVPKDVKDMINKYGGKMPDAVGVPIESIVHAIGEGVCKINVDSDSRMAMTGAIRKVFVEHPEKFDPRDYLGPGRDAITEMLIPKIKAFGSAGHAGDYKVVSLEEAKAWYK
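40 nM FBPA preincubated 10 min at RT with compound (up to 57.5 uM final), then substrate plus GAPDH/TPI/NAD/arsenate coupling and diaphorase/resazurin added. Fluorescence read after 20 min at RT, 525/598 nm.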
LmPK inh = qHTS Assay for Inhibitors of Leishmania Mexicana Pyruvate Kinase (LmPK); Q27686; purified LmPK, Kinase-Glo ATP luminescence, 1 h; Potency, µM (highest dose often 57.5 µM), most hits filed as inhibitors; 290,000 tested, 0.37% active; AID 1721, 2009
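Kinase-Glo luminescence read after 1 h RT reaction of 0.1 nM LmPK with 0.5 mM PEP and 0.1 mM ADP. Activity scaled between uninhibited and enzyme-free controls.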
Shiga inhibitor = A qHTS for Small Molecule Inhibitors of Shiga Toxin. Vero cells, Shiga toxin protein synthesis inhibition reporter. inhibition, % at 38.7 µM. 290,000 tested, 9.2% active. AID 2315, 2010; in the data active = inhibition mostly above about 28%, no sharp cut-off; inactive = mostly below about 43%
Tb PYK inh = qHTS of Trypanosoma Brucei Inhibitors | AID 624173, 2012 | Potency, µM (titrated, usually from 76.8 µM), hits mostly inhibitors | 410,000 tested, 0.12% active | TbPYK enzyme, Kinase-Glo Plus ATP luminescence, 45 min; note: nearly all actives have a fitted effect of over 50% in size
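Luminescence from Kinase-Glo Plus, added after a 45-minute room-temperature reaction, served as the end-point read-out. The enzyme and substrate were preincubated with compound before ADP (130 uM final) initiated turnover. Concentration-effect curves came from normalized qHTS data.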
RE007 growth inh = qHTS Assay for Inhibitors of the HIV-1 protein Vpr; S. pombe RE007 Vpr strain, BacTiter-Glo ATP luminescence, 24 h; Potency, µM (highest dose often 92.2 µM), hits mostly inhibitors; 360,000 tested, 0.21% active; AID 651644, 2012; active = well fitted falling curve with a large enough effect; note: nearly all actives have a fitted effect of over 50% in size
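Fission yeast strain RE007, carrying one chromosomally integrated HIV-1 vpr copy, was seeded at OD 0.01 in PMG+AL medium with 23 nL pinned compound. After 24 h at 30 °C and 99% humidity, viability was read by BacTiter-Glo luminescence.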
Numbers stand for hits; n = inactive; u = inconclusive; x = no result given; + = active, no number. Unless noted, calls come from the whole dose curve; as a rule, active = well fitted curve in the direction sought with a large enough effect; inconclusive = small, poorly fitted or top-dose-only effect, or another doubt; inactive = no such curve, though single readings can be large; an effect the other way counts as inactive or inconclusive.

SMILES | Cycloheximide cs | FBPA Giardia inh | LmPK inh | Shiga inhibitor | Tb PYK inh | RE007 growth inh
COc1cccc(/C=N/NC(=O)C(C)n2nnc3ccccc32)c1 (centres undefined) | 25 | n | n | n | u | n
COc1ccccc1OCc1ccc(C(=O)N2CCCCC2)o1 | 13 | n | n | n | n | n
Cc1cc(Cl)nc(SCC(=O)c2ccccc2)n1 | 45 | n | n | 81 | n | n
Cc1ccc2nc(N3CCN(C)CC3)c(C#N)cc2c1 | 33 | n | n | n | n | n
CN1CCN(/N=C/c2ccc(N(C)c3ccccc3)cc2)CC1 | 34 | n | n | 59 | n | n
Cc1ccc(N)cc1N | x | x | x | x | n | n
COc1ccc(S(=O)(=O)Nc2c(O)c3ccccc3oc2=O)cc1 | 15 | n | n | 69 | n | n
O=C(Cc1csc(-c2ccccc2)n1)NCC(=O)Nc1ccc(F)c(F)c1F | x | x | x | x | n | n
O=C(c1cc2ccccc2[nH]1)N(Cc1cccnc1)CC1CCCN(C2CCCCC2)C1 (centres undefined) | 15 | x | n | n | n | n
COc1ccc(Br)cc1S(=O)(=O)N1CCCc2ccccc21 | 20 | n | n | 36 | n | n
Cc1ccc(NC(=O)Nc2ccc3c(c2)CCC3)c(C)c1 | n | x | n | n | n | n
Cn1c(=O)c(-c2ccccc2)nc2cnc(OCc3ccccc3)nc21 | x | n | x | x | x | x
O=c1oc2ccccc2n1CCCOc1ccccc1 | 32.6 | n | n | 95.1 | n | n
CCC(=O)Nc1ccc(NC(=O)CSc2nnnn2-c2ccc3c(c2)OCCO3)cc1 | n | n | n | n | n | n
Cc1ccc(S(=O)(=O)N2CCCc3cc(NC(=O)c4ccc(C(C)(C)C)cc4)ccc32)cc1 | x | x | x | x | n | x
CC(C)(CCC(=S)N1CCOCC1)C1CCCCC1 | 25.5 | n | n | n | n | n
CS/C(Nc1cc(Cl)ccc1Cl)=C(/C#N)C(=O)c1ccco1 | n | n | 22µM | n | 32µM | n
Cc1ccc(/C=C2/NC(=O)[C@H](C)NC2=O)cc1 | 15 | n | n | n | n | n
CC1CCN(S(=O)(=O)c2ccc3c(c2)c(=O)c(C(=O)N2CCN(c4cccc(Cl)c4)CC2)cn3C)CC1 | x | x | x | x | n | x
Cc1ccc(Cl)cc1NC(=O)Cn1c(=O)n(CCCS(=O)(=O)C2CCCCC2)c(=O)c2ccccc21 | x | x | x | x | n | x
CCC(=O)Nc1cccc(NC(=S)NC(=O)c2ccc(Cl)cc2Cl)c1 | 42 | n | n | n | n | n
CCOC(=O)CNc1oc(-c2ccccc2)nc1-c1ccccc1 | x | n | x | x | x | x
Cc1ccc2nc(-c3ccc(Cl)c(NC(=O)c4ccc5c(c4)OCCO5)c3)oc2c1 | x | x | x | x | n | x
CC(C)(C)c1ccc(C(=O)NC(=S)N2CCOCC2)cc1 | 46 | x | n | 92 | u | n
COC(=O)Cn1c(=NC(=O)c2ccc([N+](=O)[O-])s2)sc2cc(Br)ccc21 | 15 | n | n | n | x | x
SMILES | Cycloheximide cs | FBPA Giardia inh | LmPK inh | Shiga inhibitor | Tb PYK inh | RE007 growth inh
O=S(=O)(c1ccc(F)cc1)N1CCN(C(=S)NCC2CCCO2)CC1 (centres undefined) | x | x | x | x | n | n
O=C(c1cc(-c2ccc(F)cc2)on1)N1CCCc2ccccc21 | 46 | n | n | 64 | n | n
COC(=O)c1c(C)sc(-c2c(-c3ccc(F)cc3)[nH]c3[nH]c(=O)[nH]c(=O)c23)c1O | x | x | x | x | n | x
Cc1ccc([C@@H]2CC(=O)[C@@H]3CN(S(=O)(=O)c4ccc(C)cc4)[C@H](c4ccccc4)C[C@@H]3N2S(=O)(=O)c2ccc(Cl)cc2)cc1 | x | x | x | x | n | n
C=CCc1ccccc1OCCSc1nc2ccc([N+](=O)[O-])cc2s1 | n | n | n | n | n | n
O=C(NNC(=S)NC(=O)c1cccnc1)c1ccc(Cl)cc1 | 19.1 | n | n | n | n | n
N#Cc1cc2c([nH]c1=O)CCCC2 | n | n | n | n | n | n
Oc1ccc2ccccc2c1CNc1ccc(Br)cn1 | 46 | n | n | 66 | n | n
CCn1cnc2cc(NCc3ccc(Cl)cc3)ccc21 | 41.0 | n | n | 118.6 | n | n
COc1cc(CCN)c(OC)cc1Br | x | x | x | x | n | x
COc1ccccc1C(=O)NNC(=O)c1cccc(F)c1 | 51 | n | u | 88 | n | n
O=C(CSc1nnc(-c2ccco2)o1)N1CCCCC1 | 25.5 | x | n | 66.2 | n | n
CCCC(=O)Nc1nc(-c2ccc(Cl)s2)cs1 | 38 | n | n | n | n | n
CC(=O)c1ccc(N2CCN(C(=O)c3noc4c3CSc3ccccc3-4)CC2)cc1 | 16.8 | n | n | n | n | n
C[C@@H](NC(=O)c1[nH]cnc1C(=O)Nc1ccccc1F)c1ccccc1 | x | x | x | x | n | n
Cc1nn(-c2ccccc2)c(Cl)c1/C=N/NC(N)=O | 27.1 | n | n | 33.4 | n | n
O=[N+]([O-])c1cccc(-c2ccc(C(=S)N3CCOCC3)o2)c1 | 39 | u | n | 72 | n | n
Cn1c(=O)c2sccc2n2c(CCCC(=O)Nc3ccc(Oc4ccc(Cl)cc4)cc3)nnc12 | x | x | x | x | n | x
COc1ccc(Br)cc1CNC(=O)C1CCN(c2nnc(-n3cccc3CNc3ccc(C)cc3)s2)CC1 | x | x | x | x | n | x
Cc1ccc(C(=O)Nc2ccc(O)c(C(=O)O)c2)o1 | n | n | n | n | u | n
Clc1cccc(Cl)c1CNc1ccc(N2CCCC2)cc1 | 20.5 | u | n | n | u | n
COc1ccc(C(=O)Nc2cc(C(=O)NCCc3ccccc3)ccc2Cl)cc1 | 29 | n | n | n | n | n
CCOc1ccccc1NC(=O)c1cnn2c(C(F)F)cc(-c3ccccc3)nc12 | x | x | x | x | n | x
CSc1ncccc1C(=O)OCc1ccc(COC(=O)c2cccnc2SC)cc1 | n | n | n | n | x | x
COc1cccc(C(=O)Nc2cccc(OC(C)=O)c2)c1 | 45.3 | n | 25.1µM | 52.1 | n | n
SMILES | Cycloheximide cs | FBPA Giardia inh | LmPK inh | Shiga inhibitor | Tb PYK inh | RE007 growth inh
COc1cccc(CN(C)C(=O)CSc2nc3ccccc3[nH]2)c1OC | 26 | n | n | 46 | n | n
CCOc1ccc(NS(=O)(=O)c2ccc(C(=O)NCC(c3ccco3)N3CCCCC3)cc2)cc1 (centres undefined) | x | x | x | x | n | n
Cc1cc(CNC(=O)c2cc(COc3c(F)cccc3F)on2)nn1C | n | n | n | n | n | n
C(#Cc1ccccc1)CN1CCCCC1 | n | n | n | n | n | n
CCn1nc(C)c(Br)c1-c1nc(-c2ccc(C)cc2)no1 | n | n | n | n | n | n
Cc1ccc(C(=O)Nc2ccc(C(=O)NCC3CCCO3)cc2)cc1 (centres undefined) | n | n | n | n | n | n
CCOC(=O)c1[nH]c(C)c(C(=O)N(C)C)c1C | n | u | n | n | n | n
COc1cccc(C(=O)C2CCCN(C(=O)CCC3=NNC(=O)CC3)C2)c1 (centres undefined) | 16 | n | n | 46 | n | n
Cc1c(C(=O)N2CCOCC2)sc2ncnc(N3CCc4ccccc4C3)c12 | n | n | n | n | n | n
